Bioassay records: PubChem BioAssay, The Scripps Research Institute Molecular Screening Center
PPARg SRC3 recr = promotes SRC-3 coactivator recruitment by human PPARgamma. P37231. biochemical PPARgamma/SRC-3 coactivator recruitment assay. activation, % at 8 µM. actives 0.26% (n = 200,000). AID 731; in the data active means activation above about 23%;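 further: 0% = DMSO and 100% = reference agonist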
SRC1 TRFRET art = TR-FRET artefact, counter-screen to PPARgamma/SRC-1 agonist assay. TR-FRET detection artefact counter-screen, emission ratio; hits give high values. TR-FRET ratio at 8 µM. actives 0.34% (n = 99,000). AID 1051; in the data active means TR-FRET ratio above about 2300
PPARg SRC2 recr = PPARgamma-driven SRC-2 recruitment agonism | AID 1032 | PPARgamma LBD-SRC-2 recruitment, biochemical | activation, % at 8 µM | actives 0.34% (n = 200,000);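 further: 0% = vehicle and 100% = reference agonist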
SRC3 TRFRET art = flags TR-FRET format artefacts in PPARgamma SRC-3 recruitment agonist screen. TR-FRET artefact counter-screen, PPARgamma/SRC-3 format; hits give high values. TR-FRET ratio at 8 µM. actives 0.39% (n = 99,000). AID 1048; in the data active means TR-FRET ratio above about 2000
SRC2 TRFRET art = counter-screen for PPARgamma SRC-2 recruitment agonists: TR-FRET artefact. actives 0.4% (n = 200,000). hits give high values. TR-FRET ratio at 8 µM; in the data active means TR-FRET ratio above about 2000
PPARg SRC-1 ag = agonists of human PPARgamma SRC-1 coactivator recruitment | PPARgamma-SRC-1 coactivator recruitment biochemical assay | activation, % at 8 µM | actives 0.41% (n = 200,000) | AID 631; in the data active means activation above about 19%;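 further: 0% = DMSO and 100% = reference agonist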
PPARg SRC2 ag = human PPARgamma SRC-2 recruitment agonism, confirmation; shares compounds with PPARg SRC3 recr; biochemical SRC-2 recruitment by PPARgamma; activation, % at 8 µM; actives 52% (n = 790);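 further: 0% = vehicle alone and 100% = reference agonist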
PPARg SRC1 ag = confirmation of agonists of SRC-1 recruitment by human PPARgamma; shares compounds with PPARg SRC3 recr; PPARgamma–SRC-1 coactivator recruitment biochemical assay; activation, % at 8 µM; actives 43% (n = 790); AID 1300; in the data active means activation above about 20%;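 further: 0% = vehicle wells and 100% = reference agonist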
PPARg SRC3 ag = confirmation of agonists of SRC-3 recruitment by human PPARgamma. shares compounds with PPARg SRC3 recr. biochemical PPARgamma-SRC-3 coactivator recruitment, agonist mode. activation, % at 8 µM. actives 29% (n = 790); in the data active means activation above about 24%;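 further: 0% = vehicle wells and 100% = reference agonist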
An asterisk follows results filed as active; · = not tested or not shown. Hits are enriched below; roughly 0.84% of the tested compounds scored in any of these assays. Unless noted, no stated cut-off is given here; in the data, active means activation above about 22%; inactive means the rest.

SMILES	PPARg SRC3 recr	SRC1 TRFRET art	PPARg SRC2 recr	SRC3 TRFRET art	SRC2 TRFRET art	PPARg SRC-1 ag	PPARg SRC2 ag	PPARg SRC1 ag	PPARg SRC3 ag
O=C(CSc1nnc2c3ccccc3c3ccccc3c2n1)Nc1ccccc1F	8	·	5	·	1707	-1	·	·	·
c1ccc2nc(-c3ccc(N4CCOCC4)cc3)ccc2c1	71*	·	6	·	1544	51*	8	7	6
COc1ccc(CC(=O)Nc2ccc(-c3nc4cc(C)ccc4o3)c(O)c2)cc1OC	24	·	2	·	1476	43*	41*	28*	25*
Clc1ccccc1-c1nnc2sc(-c3ccc(Br)o3)nn12	18	·	12	·	1961	5	·	·	·
COc1cccc2c1C(=O)c1c(O)c3c(c(O)c1C2=O)C[C@@](O)(C(=O)CO)C[C@@H]3O[C@H]1C[C@H](N)[C@H](O)[C@H](C)O1	13	2222	21	2006	1930	28*	6	-1	6
CCOC(=O)c1ccc(NC(=O)c2cn(CCC#N)nc2-c2ccc3c(c2)OCCO3)cc1	0	1713	6	1506	1471	11	·	·	·
Cc1ccc(C(=O)C2=C(O)C(=O)N(c3ncccn3)C2c2ccc(Cl)cc2)o1 (configuration not stated)	43*	·	38*	·	2243*	28*	28*	21*	22
CS(=O)(=O)Nc1ccc(-c2n[nH]c(=S)n2-c2ccccc2)cc1	11	·	14	·	1649	19*	19	13	12
CC(C)C(C)NC(=O)CSc1nc2scc(-c3ccco3)c2c(=O)n1-c1ccccc1 (configuration not stated)	11	·	2	·	1609	6	·	·	·
N#Cc1c(SCC(=O)O)nc(-c2ccccc2)c2c1CCCC2	30*	·	11	·	1727	17	14	11	9
CN(C)c1ccc(N=C/C=C2/N(C)c3ccccc3C2(C)C)cc1	17	2167	32*	2085*	2099*	28*	13	12	8
Cc1cc(=O)[nH]c(N/N=C/c2sccc2C)n1	3	1872	9	1636	1625	7	·	·	·
N#C/C(=C\c1ccc(N2CCCCC2)o1)C(N)=O	11	2106	15	1746	1938	21*	-2	3	0
O=C(Nc1ccccc1C(=O)NCC1CCCO1)c1ccc(Cl)cc1Cl (configuration not stated)	11	·	-1	·	1634	22*	1	-1	2
N#Cc1c(-c2ccccc2)cc(C2CC2)nc1SCC(=O)c1cccs1	12	·	7	·	2112*	24*	53*	43*	26*
CSC1=NSC2=NC(=O)/C(=C\c3coc4ccccc4c3=O)C(=N)N12	28*	1656	15	1493	1437	25*	9	10	22
O=C(Nc1ccc(S(=O)(=O)NCc2ccccc2)cc1)c1ccc(Br)o1	16	·	-2	·	1689	-4	·	·	·
O=C(NC1CCCC1)C(c1ccc(F)cc1)N(Cc1ccccc1Cl)C(=O)CCl (configuration not stated)	-1	1745	2	1420	1497	0	·	·	·
CC(C)(C)NC(=O)COC(=O)c1ccccc1OCC(=O)Nc1ccc(Br)cc1	-2	1507	-11	1447	1352	5	·	·	·
CC(=O)c1cc(NC(=O)c2cccc(C(F)(F)F)c2)c(=O)oc1/C=C/N(C)C	-7	·	-4	·	1377	6	·	·	·
CC1(C)Nc2ccc(O)cc2-c2c1ssc2=S	28*	·	25*	·	1836	13	6	3	5
CC(=O)CSc1ncnc2c1oc1ccccc12	219*	·	114*	·	5487*	135*	65*	43*	44*
N#Cc1c(-c2ccccc2)nc(SCC(=O)Nc2ccccc2)[nH]c1=O	5	2166	6	1873	1703	17	·	·	·
CC1(C)Cc2c(C#N)c(SCc3ccccc3)nc(N3CCOCC3)c2CO1	-7	·	2	·	1710	11	·	·	·
O=[N+]([O-])c1ccc(CN2C=NS(=O)(=O)c3ccccc32)cc1	5	1625	6	1598	1774	2	·	·	·
SMILES	PPARg SRC3 recr	SRC1 TRFRET art	PPARg SRC2 recr	SRC3 TRFRET art	SRC2 TRFRET art	PPARg SRC-1 ag	PPARg SRC2 ag	PPARg SRC1 ag	PPARg SRC3 ag
Cc1cc2cc(CNC(=O)c3ccc(S(=O)(=O)N4CCCCC4)cc3)ccc2n1C	111*	·	74*	·	4697*	83*	173*	143*	102*
CCc1cc2c(=O)c(-c3ccc4c(c3)OCCO4)c(C)oc2cc1OS(C)(=O)=O	-9	1603	3	1340	1415	-2	·	·	·
CCOc1ccc(N2C(=O)Nc3ccccc3C2(O)C(=O)N2CCN(c3ccccn3)CC2)cc1 (configuration not stated)	3	2062	7	1657	1836	8	·	·	·
CCOc1cccc(C2C(C(=O)c3ccc(C)o3)=C(O)C(=O)N2c2nccs2)c1 (configuration not stated)	22	·	27*	·	2000*	22*	13	8	8
O=C(CSc1ncnc2c1oc1ccccc12)Nc1cccc(Cl)c1	33*	·	25*	·	1548	11	27*	22*	19
CCOc1ccc(S(=O)(=O)N(C)c2ccc(OCC(=O)NCC3CCCO3)cc2)cc1 (configuration not stated)	0	1754	1	1439	1508	5	·	·	·
CCn1c(=O)cc(SCC(=O)Nc2cc(OC)c(OC)c(OC)c2)c2ccccc21	42*	·	55*	·	2483*	39*	40*	25*	26*
CNC(=S)N1N=C(c2ccc(OC)cc2)CC1c1ccc(Cl)cc1Cl (configuration not stated)	16	3403*	7	3446*	2360*	22*	18	12	12
O=C(CCn1c(=S)oc2ccccc21)Nc1ccc(F)cc1	2	1871	0	1616	1550	7	·	·	·
C=CCn1c(NC(=O)c2ccc(Br)o2)c(S(=O)(=O)c2ccccc2)c2nc3ccccc3nc21	27*	·	6	·	1627	34*	8	6	4
O=C(CCCn1c(=S)[nH]c2cc3c(cc2c1=O)OCO3)N1CCN(c2ccccc2F)CC1	-1	·	5	·	1568	-1	·	·	·
Cn1c(=O)cc(OCC(=O)NCCCN2CCN(Cc3ccccc3)CC2)c2ccccc21	4	·	8	·	1472	3	·	·	·
CC(C)c1nc(SCC(=O)Nc2ccc(N(C)C)cc2)c2ccccc2n1	4	1880	11	1810	1650	6	·	·	·
Cc1cccc(NC(=O)CNC(=O)COc2ccc(C(=O)c3ccc(F)cc3)cc2)c1C	3	1970	1	1628	1480	3	·	·	·
COc1ccc2c(c1)O[C@@H](c1cccc(C(F)(F)F)c1)[C@H](OC(=O)N[C@H]1CCCc3ccccc31)C2=O	1	1778	25*	1457	1831	10	1	6	0
COc1cccc(C2C(C(=O)c3ccc(C)o3)=C(O)C(=O)N2CCCN(C)C)c1 (configuration not stated)	8	·	7	·	1772	0	·	·	·
O=C(Nc1cccnc1)c1cc(-c2ccc(F)cc2)on1	1	1836	-5	1821	1430	-6	·	·	·
N#Cc1cc2c(nc1SCc1ccccc1)CCCCC2	9	·	35*	·	1973*	12	37*	33*	24*
